# The supplement of paper PMC8728848
# This is one part of a sample in which the strongest signals are shown more often than they occur.
# B1: DC-SIGN (Canis lupus), XP_853402 (protein)
# chain: AGLCRPCPWKWELFQESCYFFSQTQNTWKESISACQNLRAQLVIINSTEEQKFLKSWNTRNNQRTWIGLSDHHNEGSWKWVDNTPLQLSFWKEGEPNNHGDEDCVELYSDGWNDNRCSTENFWICKKPSSPCPGPGLNDIFEAQKIEWHE
# Assays:
# Assay in all cases: glycan array binding signal (z-score within array); higher = stronger binding
# Settings in all cases: glycan notation: IUPAC condensed, linker removed
# [1] = biological target: Fuc(a1-2)Gal(b1-3)[Fuc(a1-4)]GlcNAc(b1-2)Man(a1-3)[Fuc(a1-2)Gal(b1-3)[Fuc(a1-4)]GlcNAc(b1-2)Man(a1-6)]Man(b1-4)GlcNAc(b1-4)GlcNAc
# Summary of the method: (§1)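 Glycan array binding is given as a within-array Z-score, which can be read as non-binding when negative. The arrays, 3228 of them, came from the Consortium for Functional Glycomics database and were retained only where the protein sequence was available. Z-scores were averaged across arrays of the same protein sequence at different concentrations or buffers and across linkers.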
# [2] = biological target: Fuc(a1-2)[GalNAc(a1-3)]Gal(b1-4)GlcNAc
# Summary of the method: as §1
# Fuc(a1-3)GlcNAc = biological target: Fuc(a1-3)GlcNAc
# Summary of the method: as §1
# [3] = biological target: Fuc(a1-3)[Gal(b1-4)]GlcNAc(b1-2)Man(a1-3)[Fuc(a1-3)[Gal(b1-4)]GlcNAc(b1-2)Man(a1-6)]Man(b1-4)GlcNAc(b1-4)GlcNAc
# Summary of the method: as §1
# [4] = biological target: Fuc(a1-3)[Gal(b1-4)]GlcNAc(b1-4)Gal(b1-4)[Fuc(a1-3)]GlcNAc
# Summary of the method: as §1
# [5] = biological target: Gal(a1-3)[Gal(a1-4)]Gal(b1-4)GlcNAc
# Summary of the method: as §1
# Gal(b1-2)Gal = biological target: Gal(b1-2)Gal
# Summary of the method: as §1
# [6] = biological target: Gal(b1-3)GlcNAc(b1-3)Gal(b1-4)Glc
# Summary of the method: as §1
# [7] = biological target: Gal(b1-3)[Fuc(a1-4)]GlcNAc(b1-2)Man(a1-3)[Gal(b1-3)[Fuc(a1-4)]GlcNAc(b1-2)Man(a1-6)]Man(b1-4)GlcNAc(b1-4)[Fuc(a1-6)]GlcNAc
# Summary of the method: as §1
# [8] = biological target: Gal(b1-3)[Neu5Ac(a2-6)]GalNAc
# Summary of the method: as §1
# [9] = biological target: Gal(b1-4)GalNAc(b1-3)[Fuc(a1-2)]Gal(b1-4)GlcNAc
# Summary of the method: as §1
# Gal3S(b1-3)GlcNAc = biological target: Gal3S(b1-3)GlcNAc
# Summary of the method: as §1
# [10] = biological target: GlcNAc(a1-4)Gal(b1-3)GlcNAc
# Summary of the method: as §1
# [11] = biological target: GlcNAc(a1-4)Gal(b1-4)GlcNAc(b1-3)Gal(b1-4)GlcNAc(b1-3)Gal(b1-4)GlcNAc
# Summary of the method: as §1
# [12] = biological target: GlcNAc(a1-4)Gal(b1-4)GlcNAc(b1-3)Gal(b1-4)[Fuc(a1-3)]GlcNAc(b1-3)Gal(b1-4)[Fuc(a1-3)]GlcNAc
# Summary of the method: as §1
# [13] = biological target: GlcNAc(a1-6)Gal(b1-4)GlcNAc
# Summary of the method: as §1
# [14] = biological target: GlcNAc(b1-3)[GlcNAc(b1-6)]Gal(b1-4)GlcNAc
# Summary of the method: as §1
# [15] = biological target: GlcNAc(b1-4)GlcNAc(b1-4)GlcNAc(b1-4)GlcNAc(b1-4)GlcNAc
# Summary of the method: as §1
# [16] = biological target: Man(a1-2)Man(a1-2)Man(a1-3)Man
# Summary of the method: as §1
# [17] = biological target: Man(a1-2)Man(a1-3)[Man(a1-2)Man(a1-6)]Man
# Summary of the method: as §1
# [18] = biological target: Man(a1-2)Man(a1-3)[Man(a1-2)Man(a1-6)]Man(a1-6)[Man(a1-2)Man(a1-2)Man(a1-3)]Man
# Summary of the method: as §1
# [19] = biological target: Man(a1-2)Man(a1-3)[Man(a1-2)Man(a1-6)]Man(a1-6)[Man(a1-2)Man(a1-2)Man(a1-3)]Man(b1-4)GlcNAc(b1-4)GlcNAc
# Summary of the method: as §1
# [20] = biological target: Man(a1-3)[Man(a1-6)]Man(a1-6)[Man(a1-2)Man(a1-3)]Man(b1-4)GlcNAc(b1-4)GlcNAc
# Summary of the method: as §1
# [21] = biological target: Man(a1-3)[Man(a1-6)]Man(a1-6)[Man(a1-3)]Man(b1-4)GlcNAc(b1-4)GlcNAc
# Summary of the method: as §1
# [22] = biological target: Neu5Ac(a2-3)Gal(b1-4)GlcNAc
# Summary of the method: as §1
# [23] = biological target: Neu5Ac(a2-3)Gal(b1-4)GlcNAc6S
# Summary of the method: as §1
# [24] = biological target: Neu5Ac(a2-3)Gal(b1-4)[Fuc(a1-3)]GlcNAc
# Summary of the method: as §1
# [25] = biological target: Neu5Ac(a2-3)Gal(b1-4)[Fuc(a1-3)]GlcNAc(b1-6)[Gal(b1-3)]GalNAc
# Summary of the method: as §1
# [26] = biological target: Neu5Ac(a2-3)[GalNAc(b1-4)]Gal(b1-4)GlcNAc
# Summary of the method: as §1
# [27] = biological target: Neu5Ac(a2-6)Gal(b1-4)GlcNAc(b1-2)Man(a1-3)[GlcNAc(b1-2)Man(b1-4)GlcNAc(b1-2)Man(a1-6)]Man(b1-4)GlcNAc(b1-4)GlcNAc
# Summary of the method: as §1
# [28] = biological target: Neu5Ac(a2-6)Gal(b1-4)GlcNAc6S
# Summary of the method: as §1
# [29] = biological target: Neu5Ac(b2-6)Gal(b1-4)GlcNAc
# Summary of the method: as §1
# Neu5Gc(a2-3)Gal(b1-4)Glc = biological target: Neu5Gc(a2-3)Gal(b1-4)Glc
# Summary of the method: as §1
binder,measurement,setting,value
B1,glycan array binding signal (z-score),[1],0.148
same,glycan array binding signal (z-score),[2],-0.137
same,glycan array binding signal (z-score),Fuc(a1-3)GlcNAc,0.009
same,glycan array binding signal (z-score),[3],-0.157
same,glycan array binding signal (z-score),[4],0.044
same,glycan array binding signal (z-score),[5],-0.15
same,glycan array binding signal (z-score),Gal(b1-2)Gal,-0.033
same,glycan array binding signal (z-score),[6],-0.172
same,glycan array binding signal (z-score),[7],5.73
same,glycan array binding signal (z-score),[8],-0.216
same,glycan array binding signal (z-score),[9],-0.176
same,glycan array binding signal (z-score),Gal3S(b1-3)GlcNAc,-0.026
same,glycan array binding signal (z-score),[10],0.018
same,glycan array binding signal (z-score),[11],-0.272
same,glycan array binding signal (z-score),[12],1.73
same,glycan array binding signal (z-score),[13],-0.105
same,glycan array binding signal (z-score),[14],-0.336
same,glycan array binding signal (z-score),[15],-0.267
same,glycan array binding signal (z-score),[16],7.92
same,glycan array binding signal (z-score),[17],3.37
same,glycan array binding signal (z-score),[18],7.69
same,glycan array binding signal (z-score),[19],4.83
same,glycan array binding signal (z-score),[20],11.8
same,glycan array binding signal (z-score),[21],0.127
same,glycan array binding signal (z-score),[22],-0.217
same,glycan array binding signal (z-score),[23],-0.127
same,glycan array binding signal (z-score),[24],-0.257
same,glycan array binding signal (z-score),[25],-0.407
same,glycan array binding signal (z-score),[26],-0.085
same,glycan array binding signal (z-score),[27],-0.249
same,glycan array binding signal (z-score),[28],-0.341
same,glycan array binding signal (z-score),[29],-0.361
same,glycan array binding signal (z-score),Neu5Gc(a2-3)Gal(b1-4)Glc,-0.065
